This note sets out measurements from the supplement of paper PMC9262897, “Low-cost anti-mycobacterial drug discovery using engineered E. coli” (Nature Communications, 2022).

Where a name gives a salt, the structure may show the parent alone. ± gives the standard deviation of the averaged measurements.

The test system of the assay is E. coli TESEC Alr+ wild-type control. The assay can be described thus: growth (OD600 after 10 h); higher = more growth (less inhibition). As to conditions: compound 0.1 mM; raw OD600 reference: median of DMSO wells 0.49, cell-free background 0.052. Here is the method: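 TESEC Mtb Alr E. coli (ΔaraC ΔtolC ΔentC Δalr ΔdadX, arabinose-inducible Mtb Alr) or the Alr+ wild-type control strain, grown in defined M9-fructose medium without D-alanine in 96-well plates with Prestwick library compounds at 0.1 mM and 1% DMSO. Low Alr induction is 0.1 µM arabinose and high induction is 10 mM arabinose.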
In the case of `CCN[C@H]1CN(CCCOC)S(=O)(=O)c2sc(S(N)(=O)=O)cc21` [Brinzolamide], the growth turned out to be 0.579 ± 0.098.

The compound `CCN(CC)C(=O)/C(C#N)=C/c1cc(O)c(O)c([N+](=O)[O-])c1` [Entacapone] gave a growth of 0.144 ± 0.02.

On to `CN(CCOc1ccc(NS(C)(=O)=O)cc1)CCc1ccc(NS(C)(=O)=O)cc1` [Dofetilide], for which the growth stood at 0.589 ± 0.053.

Consider `Cc1cccc(Nc2ccncc2S(=O)(=O)NC(=O)NC(C)C)c1` [Torsemide], for which the growth was 0.477 ± 0.021.

`CCC1NC(=O)c2cc(S(N)(=O)=O)c(Cl)cc2N1` (stereo not given) [Quinethazone] yielded a growth of 0.463 ± 0.013.

In turn, `C[C@]12C=CC(=O)C=C1CC[C@H]1[C@@H]3C[C@@H](O)[C@](O)(C(=O)CO)[C@@]3(C)C[C@H](O)[C@@]12F` [Triamcinolone] returned a growth of 0.451 ± 0.037.

Compound `CN/C(=N\CCSCc1nc[nH]c1C)NC#N` [Cimetidine] returned a growth of 0.545 ± 0.0056.

Compound `O=C1c2c(O)ccc(O)c2C(=O)c2c(NCCNCCO)ccc(NCCNCCO)c21` [Mitoxantrone dihydrochloride] returned a growth of 0.259 ± 0.051.

For the compound `CCCCCCCN(CC)CCCC(O)c1ccc(NS(C)(=O)=O)cc1` (stereo not given) [Ibutilide fumarate], the growth was 0.55 ± 0.095.

Compound `CO/N=C(\C(=O)N[C@@H]1C(=O)N2C(C(=O)O)=C(COC(N)=O)CS[C@H]12)c1ccco1` [Cefuroxime sodium salt] had a growth of 0.0629 ± 0.0034.

`NCCC[C@H](N)CC(=O)N[C@H]1CNC(=O)[C@H]([C@H]2C[C@H](O)NC(N)=N2)NC(=O)/C(=C/NC(N)=O)NC(=O)[C@H](CO)NC(=O)[C@H](CO)NC1=O` [Viomycin sulfate] registered a growth of 0.193 ± 0.13.

Take `CC(C)(O/N=C(\C(=O)N[C@@H]1C(=O)N2C(C(=O)[O-])=C(C[n+]3ccccc3)CS[C@H]12)c1csc(N)n1)C(=O)O` [Ceftazidime pentahydrate]: the growth came out at 0.0473 ± 0.00053.

`O=C(O)CCc1nc(-c2ccccc2)c(-c2ccccc2)o1` [Oxaprozin] registered a growth of 0.381 ± 0.039.

For `CCC(Cc1c(I)cc(I)c(N)c1I)C(=O)O` (stereo not given) [Iopanoic acid], the growth came to 0.263 ± 0.0034.

In turn, `CCCc1ncc(C[n+]2ccccc2C)c(N)n1` [Amprolium hydrochloride] had a growth of 0.497 ± 0.041.

In the case of `c1ccc2[nH]c(-c3cscn3)nc2c1` [Tiabendazole], the growth stood at 0.572 ± 0.075.

For `C[C@H](Cc1cc2c(c(C(N)=O)c1)N(CCCO)CC2)NCCOc1ccccc1OCC(F)(F)F` [Silodosin], the growth is 0.442 ± 0.056.

On to `C[N+]1(CCCCC[N+]2(C)CCCC2)CCCC1` [Pentolinium bitartrate], for which the growth is 0.515 ± 0.11.

The compound `Cn1cnc2c1c(=O)[nH]c(=O)n2C` [Theobromine] registered a growth of 0.461 ± 0.015.

Turning to `CCN(CC)C(C)CN1c2ccccc2Sc2ccccc21` (stereo not given) [Ethopropazine hydrochloride], the growth stood at 0.469 ± 0.026.

On to `Nc1nc(Cl)nc2c1ncn2[C@H]1C[C@H](O)[C@@H](CO)O1` [Cladribine], for which the growth came out at 0.577 ± 0.12.

For `CC(C[N+](C)(C)C)OC(N)=O` (stereo not given) [Bethanechol chloride], the growth was 0.603 ± 0.0074.

As for `COCC1=C(C(=O)OC(C)OC(=O)OC(C)C)N2C(=O)[C@@H](NC(=O)/C(=N\OC)c3csc(N)n3)[C@H]2SC1` (stereo not given in full) [Cefpodoxime proxetil], the growth stood at 0.425 ± 0.044.

In turn, `COc1c(O[C@@H]2O[C@H](CO)[C@@H](O)[C@H](O)[C@H]2O)cc2c(c1OC)-c1ccc(SC)c(=O)cc1[C@@H](NC(C)=O)CC2` [Thiocolchicoside] displayed a growth of 0.51 ± 0.076.

The compound `CCOC(=O)[C@H](CCc1ccccc1)N[C@@H](C)C(=O)N1[C@H](C(=O)O)C[C@@H]2CCC[C@@H]21` [Ramipril] gave a growth of 0.586 ± 0.011.

With `CN(N=O)C(=O)N[C@H]1C(O)O[C@H](CO)[C@@H](O)[C@@H]1O` (mixture of isomers) [Streptozotocin], the growth is 0.226 ± 0.025.

Regarding `CCC(C)(C)c1ccc(CC(C)CN2C[C@@H](C)O[C@@H](C)C2)cc1` (stereo not given in full) [Amorolfine hydrochloride], the growth came to 0.0891 ± 0.0055.

With `COc1cc2c(cc1OC)C(=O)C(CC1CCN(Cc3ccccc3)CC1)C2` (stereo not given) [Donepezil hydrochloride], the growth is 0.56 ± 0.055.

`CCCCCCCCNC(C)C(O)c1ccc(SC(C)C)cc1` (stereo not given) [Suloctidil] yielded a growth of 0.0529 ± 0.0091.

On to `C[C@@H]1CCC[C@H](C)N1NC(=O)c1ccc(Cl)c(S(N)(=O)=O)c1` [Clopamide], for which the growth came to 0.581 ± 0.048.

Compound `CCCCC(=O)O[C@H]1CC[C@H]2[C@@H]3CCc4cc(O)ccc4[C@H]3CC[C@]12C` [Estradiol Valerate] had a growth of 0.48 ± 0.071.

For the compound `CC[N+](C)(C)Cc1ccccc1Br` [Bretylium tosylate], the growth turned out to be 0.624 ± 0.021.

On to `OCCN(CCO)c1nc(N2CCCCC2)c2nc(N(CCO)CCO)nc(N3CCCCC3)c2n1` [Dipyridamole], for which the growth is 0.0816 ± 0.027.

`CC(=O)NC[C@H]1CN(c2ccc(N3CCOCC3)c(F)c2)C(=O)O1` [Linezolid] returned a growth of 0.0669 ± 0.00098.

`C=Cc1c(C)c2cc3nc(cc4[nH]c(cc5nc(cc1[nH]2)C(C)=C5CCC(=O)O)c(CCC(=O)OC)c4C)[C@@]1(C)C3=CC=C(C(=O)OC)C1C(=O)OC.C=Cc1c(C)c2cc3nc(cc4[nH]c(cc5nc(cc1[nH]2)C(C)=C5CCC(=O)OC)c(CCC(=O)O)c4C)[C@@]1(C)C3=CC=C(C(=O)OC)C1C(=O)OC` (stereo not given in full) [Verteporfin] displayed a growth of 0.5678 ± 0.0038.

`N[C@@H](C(=O)N[C@@H]1C(=O)N2C(C(=O)O)=C(Cl)CC[C@H]12)c1ccccc1` [Loracarbef]: the growth was 0.529 ± 0.067.

On to `CCCCC(CC)CNC(=N)NC(=N)NCCCCCCNC(=N)NC(=N)NCC(CC)CCCC` (stereo not given) [Alexidine dihydrochloride], for which the growth is 0.0485 ± 0.0022.

With `CC(C)(Oc1ccc(CCNC(=O)c2ccc(Cl)cc2)cc1)C(=O)O` [Bezafibrate], the growth was 0.483 ± 0.015.

Take `CC(C(=O)O)c1cccc(C(=O)c2ccccc2)c1` (stereo not given) [Ketoprofen]: the growth came out at 0.533 ± 0.084.

In turn, `NC(=O)N1c2ccccc2CC(=O)c2ccccc21` [Oxcarbazepine] registered a growth of 0.601 ± 0.13.
